Structures are written as SMILES. Values without a mark were called inactive. Results filed as inconclusive are left out. The source made the active and inactive calls. Unless noted, calls come from the whole dose curve.

From PubChem BioAssay (Tox21) come the findings set out here.

Experiment [1] is described as follows: Nuclear factor erythroid 2-related factor 2/antioxidant responsive element (Nrf2/ARE) small molecule agonists: qHTS cell viability counter screen in human keratinocytes (AID 1919968; active = well fitted curve in the direction sought with a large enough effect in the repeat runs; an effect the other way counts as inactive or inconclusive; note: nearly all actives have a fitted effect of over 55% in size). In a few lines:
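HaCaT ARE reporter line, 1,500 cells/well; 5 h settle, 37 C/5% CO2; cpd in DMSO pinned; 23 h exposure; CellTiter-Fluor, 1 h; fluorescence.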

A short description of experiment [2]: Nuclear factor erythroid 2-related factor 2/antioxidant responsive element (Nrf2/ARE) small molecule agonists: luciferase reporter gene qHTS assay in human keratinocytes (AID 1919969). Note: nearly all actives have a fitted effect of over 35% in size. Note: potency is the fitted concentration of half-maximal effect. Background: A reporter such as luciferase makes a cellular process visible.
The target in experiment [3] is Gonadotropin-releasing hormone receptor (Homo sapiens) (UniProt P30968). Briefly: Human gonadotropin-releasing hormone receptor (GnRHR) small molecule agonists, calcium flux assay in GnRHR-HEK293 cells (AID 1920063). Note: nearly all actives have a fitted effect of over 35% in size. In a few lines: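 GnRHR-HEK293, 1500 cells/well, 18 h 37 C/5% CO2; Ca dye 1 h 37 C; cpd pinned (DMSO), agonist mode; kinetic FL 480/540, 3 min, 1 s reads; 15 conc, n=3.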

Experiment [4] deals with KiSS-1 receptor (Homo sapiens) (UniProt Q969F8). Briefly: Human kisspeptin (KISS1R) small molecule agonists, calcium flux assay in KISS1R-HEK293 cells (AID 1920064; active = well fitted curve in the direction sought with a large enough effect in the repeat runs; an effect the other way counts as inactive or inconclusive). In a few lines: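 Stable human KISS1R HEK293 line; 18 h plating, 37 C/5% CO2; calcium dye 1 h 37 C; compound pin transfer; kinetic fluorescence Ex/Em 480/540, 3 min.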
For orientation: A change in cytosolic calcium serves as a functional read-out for many receptors and channels.

Experiment [5] can be described thus: G protein-coupled receptor (GPCR) small molecule agonists, calcium flux assay: HEK293 wild type cell line counter screen (AID 1920065). In a few lines:
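Kinetic fluorescence at Ex/Em 480/540, recorded every second over 3 min, served as the read-out after compound addition. Each compound was tested at 15 concentrations in triplicate on cells pre-loaded with calcium dye for 1 h.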

Experiment [6] is described as follows: p53 small molecule agonists, cell-based qHTS assay with rat liver microsomes: qHTS cell viability counter screen (AID 1963580). Note: nearly all actives have a fitted effect of over 45% in size. In a few lines:
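Viability is assessed in parallel with the p53 reporter read: HCT-116 p53RE-bla cells receive compounds plus rat microsomes and NADPH (0.5 mg/mL final apiece), incubate 16 h at 37 C, and then CellTiter-Glo luminescence is recorded.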
In general terms: Quantitative high-throughput screening tests each substance at several concentrations.

Experiment [7] is described as follows: p53 small molecule agonists, cell-based qHTS assay: qHTS cell viability counter screen (AID 1963581). Note: nearly all actives have a fitted effect of over 45% in size. In a few lines: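 HCT-116 p53RE-bla cells, 4,000/well, plated 5 h before compound pin transfer; 16 h at 37 C; bla substrate 2 h RT; then CellTiter-Glo, 30 min RT, luminescence.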
Experiment [8] addresses 5-hydroxytryptamine receptor 2A (Homo sapiens) (UniProt P28223). The experiment can be described thus: 5-hydroxytryptamine receptor 2A (HTR2A) small molecule antagonists, cell-based qHTS assay (AID 1963586). Note: nearly all actives have a fitted effect of over 45% in size. In a few lines: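 Antagonist-mode intracellular calcium assay: DOI (4 nM) added after 5 min compound pre-incubation at room temperature to dye-loaded HTR2A-CHO cells. Fluorescence followed for 3 min, sampled every second.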

For experiment [9] the target is unchanged. Briefly: 5-hydroxytryptamine receptor 2A (HTR2A) small molecule agonists, cell-based qHTS assay (AID 1963587). Note: nearly all actives have a fitted effect of over 30% in size. In a few lines: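 CHO cells stably expressing human HTR2A, plated 18 h, loaded with calcium dye 1 h at 37 C. Agonist mode: compounds added and intracellular calcium fluorescence recorded kinetically for 2 min at 1 sec intervals.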
For experiment [10], the target named is Muscarinic acetylcholine receptor M1 (Homo sapiens) (UniProt P11229). The experiment can be described thus: Cholinergic receptor muscarinic 1 (CHRM1) small molecule antagonists, cell-based qHTS assay (AID 1963588). Note: nearly all actives have a fitted effect of over 40% in size. In a few lines: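 CHRM1-CHO calcium-flux assay, antagonist mode. Cells were seeded 18 h, dye-loaded 1 h at 37 C and given compound for 5 min at RT, then acetylcholine was added at 50nM. FDSS fluorescence was read 3 min; 15 concentrations, three runs.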

Experiment [11] shares this target. Briefly: Cholinergic receptor muscarinic 1 (CHRM1) small molecule agonists, cell-based qHTS assay (AID 1963589). Note: nearly all actives have a fitted effect of over 35% in size. In a few lines:
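Human M1 in stable CHO line; 18 h plating, 1 h dye load 37 C; cpd added (agonist mode); Ca2+ fluorescence kinetic read, 1 s intervals; 15 conc, 3 runs.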

The nature of experiment [12]: cAMP Responsive Elements (CRE) small molecule agonists, cell-based qHTS assay (AID 1963590). In a few lines:
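HEK 293T CRE-bla, 2,000 cells/well, 18 h preincubation 37 C/5% CO2; cpds (DMSO) pinned, 3 h; LiveBLAzer B/G FRET substrate, 2 h RT.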

A short description of experiment [13]: cAMP Responsive Elements (CRE) small molecule antagonists, cell-based qHTS assay (AID 1963591; active = well fitted inhibition curve with a large enough effect in the signal ratio in the repeat runs, not every such curve was filed as active; the % refers to the signal ratio). In a few lines:
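Beta-lactamase reporter read by FRET substrate (LiveBLAzer B/G) after 2 h at room temperature. CRE-bla HEK293T cells had received compound plus 0.25 uM (final) NKH477 for 3 h at 37 °C.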

In experiment [14] the target is Beta-2 adrenergic receptor (Homo sapiens) (UniProt P07550). The experiment can be described thus: Adrenergic beta2 receptor (ADRB2) small molecule antagonists, cell-based qHTS assay (AID 1963592). Note: series mostly up to about 92 µM; nearly all actives have a fitted effect of over 50% in size. In a few lines:
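Cells (CHO, stable ADRB2 overexpression) incubated 18-20hr at 37C; compounds added from DMSO; agonist mix (1nM isoproterenol, 100uM IBMX, 25uM Ro-20-1724) added; 0.5hr RT; d2-cAMP and anti-cAMP-cryptate added; 1hr RT; 665/615 nm read.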

Experiment [15] has the same target. Briefly: Adrenergic beta2 receptor (ADRB2) small molecule agonists, cell-based qHTS assay (AID 1963593).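 Note: CHO cells stably overexpressing human ADRB2.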 In a few lines: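 CHO cells stably over-expressing ADRB2 were plated overnight at 37C, then dosed with compounds plus a stimulation mix containing 100uM IBMX and 25uM Ro-20-1724 for 0.5hr at room temperature. cAMP was measured by HTRF competition, 1hr.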
In experiment [16] the target is D(2) dopamine receptor (Homo sapiens) (UniProt P14416). Briefly: Dopamine D2 receptor (DRD2) small molecule agonists, cell-based qHTS assay (AID 1963594). Note: nearly all actives have a fitted effect of over 35% in size. In a few lines:
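HEK293 cells stably expressing human DRD2, pre-treated with PDE inhibitor Ro20-1724 (0.1 mM final) and compound 10 min at room temperature, then stimulated with NKH477 (200nM […]) for 30 min. cAMP read by HTRF (665/620 nm).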

For experiment [17] the target is unchanged. Briefly: Dopamine D2 receptor (DRD2) small molecule antagonists, cell-based qHTS assay (AID 1963595; active = well fitted inhibition curve with a large enough effect in the signal ratio in the repeat runs, with a control signal flat; the % refers to the signal ratio). In a few lines: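 HTRF cAMP read-out at 665 and 620 nm emission (340 nm excitation). Antagonist mode: compounds were tested against 12 nM quinpirole in DRD2-HEK293 cells, with 200 nM NKH477 raising cAMP and 0.1 mM Ro20-1724 blocking its breakdown.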
The nature of experiment [18]: p53 small molecule agonists, cell-based qHTS assay (AID 1963582; active = well fitted activation curve with a large enough effect in the signal ratio in the repeat runs, not every such curve was filed as active; the % refers to the signal ratio). In a few lines:
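Reporter line: p53RE-bla. Pre-incubation 5 h, 37 C, 5% CO2; compound (DMSO, pin tool) 16 h, 37 C; B/G FRET substrate 2 h RT; fluorescence intensity read.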

Sequence of Beta-2 adrenergic receptor (Homo sapiens) (P07550 whole entry, looked up): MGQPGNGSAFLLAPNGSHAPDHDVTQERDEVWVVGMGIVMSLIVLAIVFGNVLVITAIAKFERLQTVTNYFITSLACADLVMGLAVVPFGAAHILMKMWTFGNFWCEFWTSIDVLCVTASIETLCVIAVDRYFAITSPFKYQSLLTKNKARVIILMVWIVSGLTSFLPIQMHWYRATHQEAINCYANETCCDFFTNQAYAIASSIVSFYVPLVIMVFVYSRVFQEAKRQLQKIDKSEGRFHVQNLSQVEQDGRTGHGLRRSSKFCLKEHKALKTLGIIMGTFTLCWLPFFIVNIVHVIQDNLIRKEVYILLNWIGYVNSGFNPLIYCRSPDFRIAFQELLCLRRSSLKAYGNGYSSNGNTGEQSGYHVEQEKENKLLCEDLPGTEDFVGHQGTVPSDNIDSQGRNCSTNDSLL
Sequence of Gonadotropin-releasing hormone receptor (Homo sapiens) (P30968 whole entry, looked up): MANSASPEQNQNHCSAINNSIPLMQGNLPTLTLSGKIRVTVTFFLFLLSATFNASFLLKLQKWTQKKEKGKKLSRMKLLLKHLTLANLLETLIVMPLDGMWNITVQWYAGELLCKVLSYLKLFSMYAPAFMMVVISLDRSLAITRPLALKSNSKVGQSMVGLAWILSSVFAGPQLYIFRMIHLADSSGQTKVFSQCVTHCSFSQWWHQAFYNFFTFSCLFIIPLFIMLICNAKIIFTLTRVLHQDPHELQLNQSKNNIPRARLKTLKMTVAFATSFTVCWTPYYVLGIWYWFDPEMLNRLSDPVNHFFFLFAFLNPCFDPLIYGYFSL
Sequence of Muscarinic acetylcholine receptor M1 (Homo sapiens) (P11229 whole entry, looked up): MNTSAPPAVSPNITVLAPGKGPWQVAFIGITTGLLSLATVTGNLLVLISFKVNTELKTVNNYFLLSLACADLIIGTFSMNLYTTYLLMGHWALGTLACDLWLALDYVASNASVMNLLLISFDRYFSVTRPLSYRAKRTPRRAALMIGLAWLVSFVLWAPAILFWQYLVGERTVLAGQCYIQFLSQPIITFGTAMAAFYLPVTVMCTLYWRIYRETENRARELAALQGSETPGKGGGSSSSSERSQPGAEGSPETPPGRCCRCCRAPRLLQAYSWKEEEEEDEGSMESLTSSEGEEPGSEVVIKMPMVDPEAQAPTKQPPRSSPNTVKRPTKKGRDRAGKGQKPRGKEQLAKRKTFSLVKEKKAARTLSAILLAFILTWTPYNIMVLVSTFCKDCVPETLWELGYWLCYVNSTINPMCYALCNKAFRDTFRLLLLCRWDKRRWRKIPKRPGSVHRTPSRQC
Sequence of 5-hydroxytryptamine receptor 2A (Homo sapiens) (P28223 whole entry, looked up): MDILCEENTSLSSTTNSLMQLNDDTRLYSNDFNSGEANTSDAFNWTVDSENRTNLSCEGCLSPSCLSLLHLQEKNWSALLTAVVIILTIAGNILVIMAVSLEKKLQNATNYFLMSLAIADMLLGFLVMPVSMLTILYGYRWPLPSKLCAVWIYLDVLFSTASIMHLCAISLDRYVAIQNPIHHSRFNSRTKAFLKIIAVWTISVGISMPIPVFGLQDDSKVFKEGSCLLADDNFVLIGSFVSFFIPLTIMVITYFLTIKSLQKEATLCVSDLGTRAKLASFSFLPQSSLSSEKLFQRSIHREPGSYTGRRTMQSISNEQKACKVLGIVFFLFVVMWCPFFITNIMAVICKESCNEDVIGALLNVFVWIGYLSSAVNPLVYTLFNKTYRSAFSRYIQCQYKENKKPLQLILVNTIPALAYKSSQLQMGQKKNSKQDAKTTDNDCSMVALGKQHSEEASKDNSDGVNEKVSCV
Sequence of KiSS-1 receptor (Homo sapiens) (Q969F8 whole entry, looked up): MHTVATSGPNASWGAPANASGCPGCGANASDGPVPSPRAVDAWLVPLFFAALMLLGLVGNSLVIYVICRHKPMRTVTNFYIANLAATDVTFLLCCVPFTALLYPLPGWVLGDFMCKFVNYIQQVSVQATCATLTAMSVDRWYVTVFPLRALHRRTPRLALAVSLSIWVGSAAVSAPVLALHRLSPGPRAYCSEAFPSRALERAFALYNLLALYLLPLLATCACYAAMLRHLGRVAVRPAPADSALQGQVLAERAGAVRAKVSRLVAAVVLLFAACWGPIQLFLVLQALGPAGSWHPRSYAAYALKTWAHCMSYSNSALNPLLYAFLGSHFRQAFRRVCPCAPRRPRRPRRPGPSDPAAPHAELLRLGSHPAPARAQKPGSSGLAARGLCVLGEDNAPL
Sequence of D(2) dopamine receptor (Homo sapiens) (P14416 whole entry, looked up): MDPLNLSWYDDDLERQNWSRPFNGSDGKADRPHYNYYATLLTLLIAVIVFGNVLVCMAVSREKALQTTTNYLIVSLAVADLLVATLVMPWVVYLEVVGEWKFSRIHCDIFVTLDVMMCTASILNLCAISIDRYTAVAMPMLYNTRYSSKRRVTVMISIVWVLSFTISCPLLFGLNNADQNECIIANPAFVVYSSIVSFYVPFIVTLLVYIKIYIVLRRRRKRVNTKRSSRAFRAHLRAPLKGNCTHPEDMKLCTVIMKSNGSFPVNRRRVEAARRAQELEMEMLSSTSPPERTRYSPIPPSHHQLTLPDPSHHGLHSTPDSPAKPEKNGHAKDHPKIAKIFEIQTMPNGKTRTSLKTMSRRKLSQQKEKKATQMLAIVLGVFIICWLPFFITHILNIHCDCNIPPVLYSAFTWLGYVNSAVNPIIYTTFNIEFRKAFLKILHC

As to `CN(C)C(C)(C)CO`, the Potency result in experiment [1], in experiment [2], in experiment [3], in experiment [4], in [5] and in experiment [6] was “inactive” in each case. Further, the Potency result in experiment [7], in experiment [8], in [9], in experiment [10], in experiment [11] and in experiment [12] was “inactive” in each case. In addition, the Potency result in [13], in experiment [14], in experiment [15], in [16] and in [17] was “inactive” each time.

For the molecule `C/C=C/C=C/C=O`, the Potency result in experiment [1], in experiment [3], in experiment [4], in [5], in [6] and in experiment [7] was “inactive” in each case. For the same molecule, the Potency result in experiment [8], in experiment [9], in [10], in experiment [11], in experiment [12] and in experiment [13] was “inactive” throughout. In addition, the Potency result in experiment [14] and in experiment [16] was “inactive” each time. Moreover, the Potency in experiment [2] is 60.7 µM (active).

Regarding `CN(C)[C@@H]1C(=O)C(C(N)=O)=C(O)[C@@]2(O)C(=O)C3=C(O)c4c(O)cccc4C[C@H]3C[C@@H]12`, the Potency entry in experiment [1], in experiment [2], in experiment [3], in [4], in [5] and in [6] was “inactive” in each case. In addition, the Potency entry in [18], in experiment [8], in [9], in [10], in experiment [11] and in experiment [14] was “inactive” in each case. In addition, the Potency entry in [16] and in [17] was “inactive” each time.

Regarding `BrCCOc1ccccc1`, the Potency entry in experiment [1], in experiment [2], in experiment [3], in experiment [4], in experiment [5] and in experiment [6] was “inactive” each time. In addition, the Potency entry in experiment [7], in experiment [8], in [9], in experiment [10], in [11] and in experiment [12] was “inactive” each time. In addition, the Potency entry in experiment [13], in [14], in [16] and in [17] was “inactive” each time.

Take `Cc1oc(=O)oc1CN1CCN(c2cc3c(cc2F)c(=O)c(C(=O)O)c2n3C(C)S2)CC1` (stereo not given): the Potency entry in experiment [1], in experiment [2], in experiment [3], in [4], in experiment [5] and in experiment [6] was “inactive” each time. Besides, the Potency result in [7], in experiment [8], in [9], in experiment [10], in [11] and in [16] was “inactive” throughout.

`NC(CCC(=O)O)C(=O)O` (stereo not given): the Potency result in [1], in experiment [2], in experiment [3], in [4], in experiment [5] and in experiment [6] was “inactive” throughout. The Potency result in experiment [7], in experiment [8], in [9], in [11], in [12] and in experiment [13] was “inactive” each time. Also, the Potency result in experiment [14], in [16] and in experiment [17] was “inactive” in each case.

Consider `COc1c2occc2c(OC)c2c(=O)cc(C)oc12`, for which the Potency result in [1], in experiment [2], in experiment [3], in experiment [4], in experiment [5] and in [6] was “inactive” in each case. For the same molecule, the Potency entry in experiment [8], in experiment [9], in experiment [10], in [11], in [12] and in [14] was “inactive” throughout. In addition, the Potency result in experiment [15], in experiment [16] and in [17] was “inactive” each time.

Regarding `CC1=C(CC(=O)O)c2cc(F)ccc2/C1=C\c1ccc(S(C)(=O)=O)cc1`, the Potency entry in [1], in experiment [2], in experiment [3], in experiment [4], in experiment [5] and in experiment [6] was “inactive” throughout. In addition, the Potency entry in experiment [7] and in experiment [14] was “inactive” each time.

As to `C[C@@H](C1=C(CCN(C)C)Cc2ccccc21)c1ccccn1`, the Potency entry in [1], in experiment [2], in [3], in [4], in experiment [5] and in experiment [6] was “inactive” throughout. The Potency result in [8], in experiment [9], in experiment [11], in experiment [12], in experiment [13] and in experiment [14] was “inactive” in each case. Further, the Potency entry in experiment [17] was “inactive”.
